Reference: ChEMBL document CHEMBL3988442, “University of Dundee, Small-Polar-MMV Screening Library” (2021)
For some of these results: Potency and affinity values are given separately.

Legend:
Set-up in all cases: scale not given: direction of the effect not stated beside the values
[1] = biological target: Protein translocase subunit SecA (Escherichia coli (strain K12)) (UniProt P10408); experiment: Assay to Identify E. coli SecA ATPase Inhibitors; type: functional; settings: 30 µM
[2] = biological target: T1, Ubiquitin-activating enzyme e1, putative (Leishmania donovani (strain BPK282A1)) (UniProt E9BSI1); experiment: Leishmania donovani Ubiquitin Activating Enzyme (LdE1); type: functional; settings: 30 µM
T1 sequence (whole entry): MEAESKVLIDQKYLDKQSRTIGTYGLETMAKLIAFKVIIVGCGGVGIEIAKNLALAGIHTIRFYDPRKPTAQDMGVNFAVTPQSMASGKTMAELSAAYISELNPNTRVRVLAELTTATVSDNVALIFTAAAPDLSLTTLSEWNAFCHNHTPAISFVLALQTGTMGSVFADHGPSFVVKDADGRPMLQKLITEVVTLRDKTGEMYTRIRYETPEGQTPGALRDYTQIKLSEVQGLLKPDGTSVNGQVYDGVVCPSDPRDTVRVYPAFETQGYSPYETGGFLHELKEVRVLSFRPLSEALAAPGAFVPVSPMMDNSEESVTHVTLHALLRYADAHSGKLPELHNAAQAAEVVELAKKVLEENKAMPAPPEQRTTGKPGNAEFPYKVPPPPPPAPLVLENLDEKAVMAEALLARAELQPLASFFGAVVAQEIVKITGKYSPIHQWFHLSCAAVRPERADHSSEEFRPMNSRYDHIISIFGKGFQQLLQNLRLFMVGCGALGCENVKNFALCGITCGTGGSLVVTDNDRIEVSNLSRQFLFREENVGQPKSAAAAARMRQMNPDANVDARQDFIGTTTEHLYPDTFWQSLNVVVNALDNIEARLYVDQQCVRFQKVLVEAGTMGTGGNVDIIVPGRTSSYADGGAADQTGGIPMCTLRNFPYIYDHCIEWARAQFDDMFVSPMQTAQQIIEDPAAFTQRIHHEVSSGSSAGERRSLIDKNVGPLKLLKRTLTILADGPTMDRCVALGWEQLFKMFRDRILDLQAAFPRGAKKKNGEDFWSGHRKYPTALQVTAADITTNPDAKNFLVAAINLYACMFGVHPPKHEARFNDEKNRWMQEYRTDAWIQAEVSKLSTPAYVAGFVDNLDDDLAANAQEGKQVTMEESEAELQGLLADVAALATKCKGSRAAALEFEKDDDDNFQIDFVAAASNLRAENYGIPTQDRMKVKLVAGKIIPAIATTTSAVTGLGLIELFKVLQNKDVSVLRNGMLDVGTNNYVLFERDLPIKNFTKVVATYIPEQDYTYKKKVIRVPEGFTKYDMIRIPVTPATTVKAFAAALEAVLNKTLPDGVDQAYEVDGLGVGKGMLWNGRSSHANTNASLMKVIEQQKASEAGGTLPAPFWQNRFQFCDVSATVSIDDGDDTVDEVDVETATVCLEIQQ

[3] = biological target: AMP-activated protein kinase, AMPK (Homo sapiens) (UniProt P54646+O43741+P54619+Q9UGJ0+Q9Y478+Q13131+Q9UGI9); experiment: AMP-dependent Kinase enzyme assay. An in vitro enzyme assay that detects ADP turnover that is directly proportional to AMPK activity. This uses naive AMPK that is activated during the assay with MK-8722; type: functional; settings: 30 µM
[4] = biological target: Sialic acid-binding Ig-like lectin 9 (Homo sapiens) (UniProt Q9Y336); experiment: Hs-Siglec9 ALPHAscreen SOP 20170721; settings: 10 µM
Sequence of Sialic acid-binding Ig-like lectin 9 (Homo sapiens) (Q9Y336 whole entry): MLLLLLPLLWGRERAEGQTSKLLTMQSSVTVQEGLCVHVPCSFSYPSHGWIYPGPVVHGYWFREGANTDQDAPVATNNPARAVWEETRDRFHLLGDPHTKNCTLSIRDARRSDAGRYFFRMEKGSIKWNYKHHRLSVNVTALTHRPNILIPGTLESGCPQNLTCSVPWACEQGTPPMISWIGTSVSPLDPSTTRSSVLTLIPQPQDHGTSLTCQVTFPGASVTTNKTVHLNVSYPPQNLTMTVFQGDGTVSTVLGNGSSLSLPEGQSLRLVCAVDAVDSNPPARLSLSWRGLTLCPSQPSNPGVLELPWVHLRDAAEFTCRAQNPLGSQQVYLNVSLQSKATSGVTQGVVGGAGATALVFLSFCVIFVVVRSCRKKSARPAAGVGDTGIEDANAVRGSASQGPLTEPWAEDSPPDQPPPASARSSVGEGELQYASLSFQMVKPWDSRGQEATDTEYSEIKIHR

[5] = system: Trypanosoma cruzi; experiment: Trypanosoma cruzi phosphomannomutase and mannose-1-phosphate guanylyltransferase assay; type: functional; settings: 10 µM
[6] = biological target: T2, Arginase-2, mitochondrial (Homo sapiens) (UniProt P78540); experiment: in vitro enzyme assay to detect the production of urea directly proportional to the activity of Arginase II; type: functional; settings: 33.3 µM; further: in the data most compounds retested in dose-response had high values
T2 sequence (whole entry): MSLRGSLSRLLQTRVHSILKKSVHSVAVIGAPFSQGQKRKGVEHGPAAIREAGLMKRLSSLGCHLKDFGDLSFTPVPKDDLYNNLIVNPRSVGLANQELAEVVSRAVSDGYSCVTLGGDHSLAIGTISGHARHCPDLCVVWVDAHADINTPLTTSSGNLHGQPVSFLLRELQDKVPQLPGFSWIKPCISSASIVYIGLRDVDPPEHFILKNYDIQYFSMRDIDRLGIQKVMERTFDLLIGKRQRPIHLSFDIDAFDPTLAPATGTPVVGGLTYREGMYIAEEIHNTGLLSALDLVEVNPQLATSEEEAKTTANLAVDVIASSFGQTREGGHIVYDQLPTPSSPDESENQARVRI

[7] = biological target: T3, Proteasome subunit beta (Trypanosoma cruzi) (UniProt O96673); experiment: Trypanosoma cruzi proteasome chymotrypsin-like activity (TcProtChymo) assay.; further: in the data most compounds retested in dose-response had high values; type: functional; settings: 9.37 µM
T3 sequence (whole entry): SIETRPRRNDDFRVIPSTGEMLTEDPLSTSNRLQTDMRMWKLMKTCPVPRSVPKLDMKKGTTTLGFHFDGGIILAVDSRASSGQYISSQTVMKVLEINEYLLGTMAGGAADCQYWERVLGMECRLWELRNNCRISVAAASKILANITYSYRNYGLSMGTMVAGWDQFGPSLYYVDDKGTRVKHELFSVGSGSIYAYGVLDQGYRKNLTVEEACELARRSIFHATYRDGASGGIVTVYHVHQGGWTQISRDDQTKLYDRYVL

[8] = organism: Homo sapiens; experiment: To identify inhibition of the IFN signalling (Jak-Stat) pathway via expression of an eGFP reporter gene under the control of an IFN-stimulated response element (ISRE) containing MxA promoter.; type: functional; settings: 30 µM
[9] = biological target: T4, Tyrosyl-tRNA synthetase, putative (Trypanosoma cruzi (strain CL Brener)) (UniProt Q4DSP6); experiment: Trypanosoma cruzi tyrosyl tRNA synthetase (TcYRS) _High Tyrosine SOP; type: functional; settings: 30 µM; further: in the data most compounds retested in dose-response had high values
T4 sequence (whole entry): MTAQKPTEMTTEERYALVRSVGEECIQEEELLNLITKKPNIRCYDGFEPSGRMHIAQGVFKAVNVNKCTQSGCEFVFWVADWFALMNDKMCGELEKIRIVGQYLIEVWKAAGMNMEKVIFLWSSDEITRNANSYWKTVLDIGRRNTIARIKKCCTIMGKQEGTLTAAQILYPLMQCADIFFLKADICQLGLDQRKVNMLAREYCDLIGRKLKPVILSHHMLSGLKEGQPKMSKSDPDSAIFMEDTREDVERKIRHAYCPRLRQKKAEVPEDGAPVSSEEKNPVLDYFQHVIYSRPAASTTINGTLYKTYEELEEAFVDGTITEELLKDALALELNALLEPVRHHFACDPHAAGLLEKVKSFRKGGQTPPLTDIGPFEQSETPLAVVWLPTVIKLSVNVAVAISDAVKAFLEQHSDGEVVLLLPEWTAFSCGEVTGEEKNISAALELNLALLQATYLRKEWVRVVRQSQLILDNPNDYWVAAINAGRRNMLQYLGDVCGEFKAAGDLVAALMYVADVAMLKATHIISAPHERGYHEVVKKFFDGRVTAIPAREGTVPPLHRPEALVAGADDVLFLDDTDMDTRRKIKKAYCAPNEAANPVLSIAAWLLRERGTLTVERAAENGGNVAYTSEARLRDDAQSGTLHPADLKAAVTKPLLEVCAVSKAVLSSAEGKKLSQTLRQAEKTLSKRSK

[10] = biological target: T4, Tyrosyl-tRNA synthetase, putative (Trypanosoma cruzi (strain CL Brener)); experiment: Trypanosoma cruzi tyrosyl tRNA synthetase (TcYRS) SOP; type: functional; settings: 30 µM
[11] = biological target: Chromo domain-containing protein 1 (Saccharomyces cerevisiae (strain ATCC 204508 / S288c) (Baker's yeast)) (UniProt P32657); experiment: ScCHD-1 Enzyme Inhibition Assay; type: functional; settings: 30 µM; further: in the data most compounds retested in dose-response had high values
Sequence of Chromo domain-containing protein 1 (Saccharomyces cerevisiae (strain ATCC 204508 / S288c) (Baker's yeast)) (P32657 whole entry, the tested form may be a part): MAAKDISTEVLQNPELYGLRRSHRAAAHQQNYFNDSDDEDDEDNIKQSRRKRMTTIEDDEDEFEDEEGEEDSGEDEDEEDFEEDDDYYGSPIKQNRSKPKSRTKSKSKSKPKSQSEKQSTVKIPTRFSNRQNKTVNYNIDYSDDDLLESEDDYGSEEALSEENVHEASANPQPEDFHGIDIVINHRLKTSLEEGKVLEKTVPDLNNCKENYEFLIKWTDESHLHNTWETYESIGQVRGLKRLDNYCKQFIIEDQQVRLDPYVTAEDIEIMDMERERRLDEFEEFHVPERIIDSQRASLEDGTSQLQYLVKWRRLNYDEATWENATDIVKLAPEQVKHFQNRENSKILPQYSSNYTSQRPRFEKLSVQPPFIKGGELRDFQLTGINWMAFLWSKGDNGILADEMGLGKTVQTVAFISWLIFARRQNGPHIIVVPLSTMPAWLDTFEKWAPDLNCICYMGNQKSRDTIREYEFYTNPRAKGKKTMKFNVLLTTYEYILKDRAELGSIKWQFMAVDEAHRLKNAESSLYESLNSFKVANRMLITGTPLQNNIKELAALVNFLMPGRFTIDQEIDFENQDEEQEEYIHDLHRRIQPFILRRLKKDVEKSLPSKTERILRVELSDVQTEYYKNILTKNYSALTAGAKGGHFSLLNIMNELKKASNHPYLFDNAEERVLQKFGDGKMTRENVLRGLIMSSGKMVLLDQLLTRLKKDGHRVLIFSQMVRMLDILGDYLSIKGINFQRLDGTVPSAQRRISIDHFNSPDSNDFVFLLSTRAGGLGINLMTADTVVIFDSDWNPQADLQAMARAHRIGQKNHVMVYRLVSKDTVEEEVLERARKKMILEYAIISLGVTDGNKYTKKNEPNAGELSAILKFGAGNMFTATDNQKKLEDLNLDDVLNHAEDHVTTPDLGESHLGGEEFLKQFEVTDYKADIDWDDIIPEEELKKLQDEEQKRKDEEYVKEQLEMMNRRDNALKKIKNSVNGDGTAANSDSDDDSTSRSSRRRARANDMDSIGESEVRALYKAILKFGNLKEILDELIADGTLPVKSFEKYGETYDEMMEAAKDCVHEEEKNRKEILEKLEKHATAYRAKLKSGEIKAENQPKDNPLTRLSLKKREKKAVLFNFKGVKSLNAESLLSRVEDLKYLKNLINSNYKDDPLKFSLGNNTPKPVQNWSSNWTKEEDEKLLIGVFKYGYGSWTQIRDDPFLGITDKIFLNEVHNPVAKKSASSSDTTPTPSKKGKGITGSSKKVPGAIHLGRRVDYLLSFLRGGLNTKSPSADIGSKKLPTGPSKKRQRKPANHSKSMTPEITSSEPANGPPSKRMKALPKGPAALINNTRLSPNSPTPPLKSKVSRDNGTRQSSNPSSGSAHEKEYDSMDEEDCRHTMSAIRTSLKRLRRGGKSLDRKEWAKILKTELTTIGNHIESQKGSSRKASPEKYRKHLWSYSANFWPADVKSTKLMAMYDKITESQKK

Sequence of Protein translocase subunit SecA (Escherichia coli (strain K12)) (P10408 whole entry): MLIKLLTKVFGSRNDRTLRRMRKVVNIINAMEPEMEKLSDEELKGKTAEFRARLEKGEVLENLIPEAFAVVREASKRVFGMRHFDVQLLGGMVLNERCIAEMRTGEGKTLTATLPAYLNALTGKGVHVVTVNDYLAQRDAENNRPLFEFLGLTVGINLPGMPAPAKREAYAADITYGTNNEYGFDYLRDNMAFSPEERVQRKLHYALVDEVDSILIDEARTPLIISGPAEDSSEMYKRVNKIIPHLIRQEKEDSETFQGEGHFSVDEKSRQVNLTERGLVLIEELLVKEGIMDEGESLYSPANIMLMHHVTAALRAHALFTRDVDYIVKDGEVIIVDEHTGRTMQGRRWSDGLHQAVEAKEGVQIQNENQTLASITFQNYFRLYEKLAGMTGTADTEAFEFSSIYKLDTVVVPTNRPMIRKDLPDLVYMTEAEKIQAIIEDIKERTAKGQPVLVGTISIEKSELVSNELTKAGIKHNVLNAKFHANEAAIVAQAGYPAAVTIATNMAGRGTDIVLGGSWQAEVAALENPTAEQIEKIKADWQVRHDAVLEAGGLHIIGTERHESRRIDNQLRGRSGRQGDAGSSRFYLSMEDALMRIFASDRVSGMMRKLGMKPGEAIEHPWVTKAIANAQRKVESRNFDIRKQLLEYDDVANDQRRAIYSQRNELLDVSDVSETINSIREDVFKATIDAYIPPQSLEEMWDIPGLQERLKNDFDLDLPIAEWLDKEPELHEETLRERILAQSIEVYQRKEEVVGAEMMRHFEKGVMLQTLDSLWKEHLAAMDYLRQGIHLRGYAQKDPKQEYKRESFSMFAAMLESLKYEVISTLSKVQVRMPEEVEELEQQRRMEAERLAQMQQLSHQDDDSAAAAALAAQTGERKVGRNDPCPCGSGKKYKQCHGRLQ

Structure (SMILES)	Percent Effect [1] [%]	Percent Effect [2] [%]	Percent Effect [3] [%]	Percent Effect [4] [%]	Percent Effect [5] [%]	Percent Effect [6] [%]	Percent Effect [7] [%]	Percent Effect [8] [%]	Percent Effect [9] [%]	Percent Effect [10] [%]	Percent Effect [11] [%]
CNc1cncc(C2CCCN2Cc2ccccc2OCC(=O)O)n1 (stereo not drawn)	-4.52	-52.7	7.74	0.809	-3.75	-2.55	9.52	5.72	1.07	3.9	0.143
O=C(c1ccco1)N1C[C@@H]2OCCN(CCN3CCCC3)[C@@H]2C1	-2.67	5.41	5.74	-2.98	-1.07	1.59	16.1	-16.1	2.16	5.13	4.02
Cc1nc2ccccc2c(=O)n1CCC(=O)N1CCSCC1	-6.49	13.2	14.1	6.54	3.19	0	6.85	4.99	6.37	17.1	-13.3
CCn1c(Cn2cncn2)nnc1C1CCN(C(=O)CCSC)CC1	-3.03	2.7	-5.34	25.4	3.23	20.6	0.944	20.4	6.45	13.6	-3.37
CN1CCCC(Cc2ccnc3ccncc23)CC1 (stereo not drawn)	-5.09	-1.35	2.02	0.644	-0.988	-2.09	-0.312	3.76	2.15	-1.3	4.65
Cn1ccnc1CN1CCCCC1Cn1cccn1 (stereo not drawn)	-4.99	3.8	0.666	3.72	0.718	0.215	-1.03	4.51	6.25	10.1	-20.8
Cn1nnc2c1CCN(CC1CC1)C2COCc1ccccc1 (stereo not drawn)	-1.15	16	-5.25	-5.75	2.36	5.36	3.44	-2.55	9.57	14.1	-4.41
Cc1noc(C(C)C)c1C(=O)NS(=O)(=O)c1ccc2c(c1)OCCCO2	-0.953	2.63	4.57	1.83	4.19	-3.55	6.23	24.3	0	5.2	15.4
